Inconclusive results are not listed. Where a call stands in place of a potency, no number is given. The source made the active and inactive calls. Calls follow the shape of the dose curve; as a rule, active = well fitted inhibition curve with a large enough effect; inconclusive = small, poorly fitted or top-dose-only effect; inactive = flat fitted curve, though single readings scatter.

Sequence of Calcium and integrin-binding protein 1 (Homo sapiens) (Q99828 whole entry, looked up): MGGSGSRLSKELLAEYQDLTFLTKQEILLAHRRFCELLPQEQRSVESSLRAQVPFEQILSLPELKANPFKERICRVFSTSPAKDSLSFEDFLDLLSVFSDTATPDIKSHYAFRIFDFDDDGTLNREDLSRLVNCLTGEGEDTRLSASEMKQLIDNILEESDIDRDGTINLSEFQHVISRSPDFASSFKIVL

In this assay the target is Calcium and integrin-binding protein 1 (Homo sapiens) (UniProt Q99828). As to the kind of experiment: Primary qHTS for Identification of Calcium Integrin Binding Protein 1 (CIB1) Competitor (AID 1508620).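 Also: GST tagged CIB1 binding a fluorescein labelled alphaIIb integrin peptide tracer; top concentration of the series differs between compounds.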 The following applies: CIB1-GST / FITC-alphaIIb peptide fluorescence polarization; series mostly up to 114 µM. An outline of the steps:
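CIB1-GST (1 uM final) and compound incubated 15 min at room temperature before adding FITC-alphaIIb peptide tracer (100 nM final). Competition for binding read by fluorescence polarization (ex 480, em 540) after another 15 min at room temperature.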
On to `O=C(/C=C\n1cnc(-c2cc(C(F)(F)F)cc(C(F)(F)F)c2)n1)N1CC(F)(F)C1`, for which the Potency entry is “inactive”.

Consider `COc1c2c(c(C)c3c1C(=O)OC3)OC1(C)CC(O)C34OC(OC)(CC(OC(C)=O)C3(C)C1C2)OC4(C)C` (centres undefined), for which the Potency entry is “inactive”.

Turning to `CN1CCN(c2ccc(C(=O)Nc3n[nH]c4ccc(Cc5cc(F)cc(F)c5)cc34)c(NC3CCOCC3)c2)CC1`, the Potency entry is “inactive”.

For `CC(C)c1ccc(CO)cc1O[C@@H]1O[C@H](CO)[C@@H](O)[C@H](O)[C@H]1O`, the Potency result is “inactive”.

For the compound `O=C(/C=C\c1ccc(O)cc1)N[C@@H](Cc1ccc(O)cc1)C(=O)O`, the Potency entry is “inactive”.

Consider `CCC(C)C(=O)OC1CC(O)C23C4OCC5(C(O)CC2C1(C)C(O)O4)C3C(=O)C(O)C1(C)C(O)(c2ccoc2)CC2OC251` (centres undefined), for which the Potency entry was “inactive”.

In the case of `C/C1=C\CC[C@]2(C)O[C@@H]2[C@H](O)[C@H](C(C)C)[C@H](OC(=O)/C=C/c2ccccc2)C1`, the Potency entry was “inactive”.

As for `COc1ccc(C2(O)c3ccccc3NC(=O)C2O)cc1` (centres undefined), the Potency result was “inactive”.

With `CC(C)=CCC/C(C)=C/CCC1(C)Oc2c(c(O)cc3c2CN(C(CCC(=O)O)C(=O)O)C3=O)CC1O` (centres undefined), the Potency entry is “inactive”.

With `CC1(C)CCC[C@]2(C)[C@H]3CC(=O)O[C@]3(C)CC[C@@H]12`, the Potency entry is “inactive”.

As for `O=S(=O)(c1ccc(S(=O)(=O)n2cnc3ccccc32)cc1)N1CCCCCC1`, the Potency result was “inactive”.

Regarding `CC(C)(C)c1ccc(S(=O)(=O)Nc2ccc(Cl)cc2C(=O)c2cc[n+]([O-])cc2)cc1`, the Potency result was “inactive”.

Consider `OC[C@H]1O[C@@H](OC[C@H]2O[C@@H](OC/C=C/c3ccccc3)[C@H](O)[C@@H](O)[C@@H]2O)[C@@H](O)[C@@H]1O`, for which the Potency result is “inactive”.

On to `C=C1C(=O)O[C@H]2C1[C@H](OC(=O)/C(=C/CO)COC(=O)/C(C)=C/CO)CC(=C)[C@@H]1CC(=O)[C@@H](C)[C@@H]12` (some centres undefined), for which the Potency entry is “inactive”.

`COC(=O)C1=CO[C@@H](O[C@@H]2O[C@H](CO[C@@H]3O[C@H](COC(=O)/C=C/c4cc(OC)c(O)c(OC)c4)[C@@H](O)[C@H](O)[C@H]3O)[C@@H](O)[C@H](O)[C@H]2O)[C@@H]2C(CO)=CC[C@H]12`: the Potency result is “inactive”.

In the case of `C=CC(C)(CC/C=C(\C)C(=O)OC)OC1OC(COC(=O)CC(C)(O)CC(=O)O)C(OC2OC(CO)C(O)C(O)C2O)C(O)C1O` (centres undefined), the Potency entry is “inactive”.

Consider `CCOc1ccc(S(=O)(=O)n2c(C)nc3ccccc32)cc1`, for which the Potency result was “inactive”.

As to `NC(=O)[C@H]1CCS[C@@H]2C[C@]3(CCCN3C(=O)Cc3ccc(NC(=O)COc4ccc(Cl)cc4Cl)cc3)C(=O)N12`, the Potency entry was “inactive”.

As for `C=C1[C@H](OC(C)=O)[C@H]2[C@@H](OC(C)=O)[C@](C)(OC(C)=O)C[C@]2(OC(C)=O)C(=O)[C@H](C)/C=C/C(C)(C)C(=O)[C@H](OC(=O)C(C)CC)[C@H]1OC(C)=O` (some centres undefined), the Potency result is “inactive”.

`COC1=CC(=O)CC(C)C12Oc1cc(OC)cc(O)c1C2=O` (centres undefined): the Potency result is “inactive”.

For `CC(C)(O)C1CCC(C)(C2CCC3(C)C4CCC5C(C)(C(=O)OC6OC(CO)C(O)C(O)C6O)C(O)CC(O)C56CC46CCC23C)O1` (centres undefined), the Potency entry is “inactive”.

With `Cc1cc(C(=O)N2Cc3cnn(C)c3Nc3ccccc32)ccc1CNC(=O)N1CCC[C@H]1C(=S)N1CCCN(C)CC1`, the Potency entry is “inactive”.

As for `CC(=O)c1cc2c(cc1O)OC(C)(C)C=C2`, the Potency result was “inactive”.

Consider `C=C[C@H]1[C@H](O[C@@H]2O[C@H](CO)[C@@H](O)[C@H](O)[C@H]2O)OC=C(C(=O)OC)[C@H]1CCOC(=O)c1cc(O)c(O)c(O)c1`, for which the Potency entry was “inactive”.

In the case of `CC(C)CCC[C@@H](C)[C@H]1CC[C@H]2[C@@H]3CC(=O)[C@H]4C[C@@H](O)CC[C@]4(C)[C@H]3CC[C@]12C`, the Potency result is “inactive”.

In the case of `C=C1C(O)CC2C(C(=O)O)=COC(O[C@@H]3O[C@H](COC(=O)/C=C/c4ccc(O)cc4)[C@@H](O)[C@H](O)[C@H]3O)C12` (some centres undefined), the Potency entry was “inactive”.

For `CC(C)c1nc(-c2ccc(NC(=O)Nc3cccc(C(F)(F)F)c3)c3ccccc23)c2c(N)nccn12`, the Potency result was “inactive”.

For `C/C=C(\C)C(=O)O[C@H]1[C@@H](O[C@]2(COC(=O)CC(C)C)O[C@H](COC(=O)C(C)CC)[C@@H](OC(C)=O)[C@@H]2O)O[C@H](COC(C)=O)[C@@H](O)[C@@H]1O` (some centres undefined), the Potency entry was “inactive”.

On to `Cc1c(CN2CCN(C(=O)C(C)O)CC2)sc2c(N3CCOCC3)nc(-c3cnc(N)nc3)nc12` (centres undefined), for which the Potency result is “inactive”.

With `C=C1CCCC2(C)CC3(OC)OC(=O)C(C)=C3CC12` (centres undefined), the Potency entry is “inactive”.

For the compound `CC1=C(C(=O)O)/C(=C\CO[C@@H]2O[C@H](CO)[C@@H](O)[C@H](O)[C@H]2O)C(OC(=O)/C=C/c2ccc(O)cc2)C1` (some centres undefined), the Potency entry is “inactive”.

Regarding `CC1=C(CO)C(=O)O[C@@H]([C@@H](C)[C@H]2CC[C@H]3[C@@H]4C[C@H]5O[C@]56[C@@H](O)C=CC(=O)[C@]6(C)[C@H]4CC[C@]23C)C1`, the Potency result was “inactive”.

For the compound `C[C@@H]1O[C@@H](O[C@H]2[C@H](O[C@H]3[C@H](O[C@H]4CC[C@@]5(C)C(CC[C@]6(C)C5CC=C5[C@@H]7CC(C)(C)C[C@@H](O)[C@]7(C)CC[C@]56C)[C@@]4(C)CO)O[C@H](C(=O)O)[C@@H](O)[C@@H]3O)OC[C@H](O)[C@@H]2O)[C@H](O)[C@H](O)[C@H]1O` (some centres undefined), the Potency entry was “inactive”.

As to `CC1CC(O)/C=C/C(O)C(O)CC(=O)Cc2c(Cl)c(O)cc(O)c2C(=O)O1` (centres undefined), the Potency entry was “inactive”.

For the compound `C[C@@H]1C(=O)O[C@H]2C[C@]34[C@H]5C[C@@H](C(C)(C)C)[C@]36[C@@H](OC(=O)[C@H]6O)O[C@]4(C(=O)O5)[C@]21O`, the Potency entry is “inactive”.

In the case of `COc1cc(/C=C/C(=O)OC[C@H]2O[C@@](CO)(O[C@H]3O[C@H](CO)[C@@H](O)[C@H](O)[C@H]3O)[C@@H](OC(=O)/C=C/c3ccc(O)c(OC)c3)[C@@H]2O)ccc1O`, the Potency result was “inactive”.

Regarding `COC(=O)c1ccccc1O[C@@H]1O[C@H](CO)[C@@H](O)[C@H](O)[C@H]1O[C@@H]1O[C@@H](C)[C@H](O)[C@@H](O)[C@H]1O`, the Potency entry was “inactive”.

Regarding `Cc1[nH]nc(C(F)(F)F)c1Cc1sc2c(c1C(=O)N1C[C@](C)(O)CO1)c(=O)n(C)c(=O)n2C(C)C`, the Potency result is “inactive”.

Regarding `CC(C)CN(C[C@@H](O)[C@H](Cc1ccccc1)NC(=O)O[C@@H]1CO[C@H]2OCC[C@H]21)S(=O)(=O)c1ccc(N)cc1`, the Potency result is “inactive”.
